# AMA1 RON2 block – inhibitors of Plasmodium falciparum AMA1-RON2 interaction; AlphaScreen AMA1-biotinylated RON2 peptide binding; Potency, µM (top dose mostly 58.2 µM), hits mostly inhibitors; 360,000 tested, 0.2% active; further: nearly all actives have a fitted effect of over 45% in size
#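 AMA1 (3D7) with his tag at 25 nM final met compounds first, then biotinylated RON2 peptide at 25 nM; detection used donor plus acceptor beads, 10 µg/mL apiece, read by AlphaScreen after 30 min at room temperature.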
# AmpC detergent – inhibitors of E. coli AmpC beta-lactamase with detergent; 370,000 tested, 0.041% active; AmpC hydrolysis of nitrocefin, absorbance 480 nm, 0.01% Triton; P00811; Potency, µM (doses to about 114 µM), most hits filed as inhibitors; further: nearly all actives have a fitted effect of over 25% in size
# Target sequence (P00811 whole entry, looked up): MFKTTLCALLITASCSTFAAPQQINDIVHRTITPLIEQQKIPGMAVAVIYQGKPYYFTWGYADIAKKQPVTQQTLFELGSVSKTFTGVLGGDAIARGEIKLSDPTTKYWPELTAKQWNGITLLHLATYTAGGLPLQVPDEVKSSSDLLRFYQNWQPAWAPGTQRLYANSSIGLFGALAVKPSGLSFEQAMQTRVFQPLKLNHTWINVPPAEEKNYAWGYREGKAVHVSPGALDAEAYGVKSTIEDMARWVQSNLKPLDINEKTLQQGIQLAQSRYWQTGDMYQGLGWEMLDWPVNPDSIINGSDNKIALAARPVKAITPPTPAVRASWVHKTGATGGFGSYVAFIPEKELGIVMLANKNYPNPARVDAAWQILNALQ
#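 AmpC (5.3 nM in the dispensed reagent) in 20 mM phosphate pH 7.0 with 0.01% (detergent screen) or 0.0001% Triton X-100 was preincubated with compounds for 15 min at room temperature. Nitrocefin was then added from an 800 uM solution, and hydrolysis was followed at 480 nm.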
# FMDV inh – foot and mouth disease virus antiviral activity; AID 1159524; Potency, µM (doses to about 57.9 µM), usual class: inhibitors; 410,000 tested, 1.2% active; FMDV antiviral cell-based qHTS; calls by dose curve; tested in HEK293T cells; further: read-out not given here; nearly all actives have a fitted effect of over 45% in size
# Sm TGR block – S. mansoni TGR enzyme inhibition. Q962Y6. Potency, µM (doses to about 114 µM), hits mostly inhibitors. purified TGR, DTNB reduction, TNB absorbance 405 nm. 360,000 tested, 3% active; further: nearly all actives have a fitted effect of over 60% in size
#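 TGR 20 nM + NADPH 100 uM (dispensed conc.), cpd preinc 15 min RT; start with NADPH (500 uM addition) then DTNB (15 mM addition). Kinetic TNB absorbance, 405 nm filter. Four-parameter Hill fit across titration.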
# AmpC no deterg – AmpC beta-lactamase inhibition without detergent. 330,000 tested, 0.52% active. AID 485341. Potency, µM (highest dose often 57.1 µM), actives largely listed as inhibitors. AmpC nitrocefin hydrolysis, absorbance 480 nm, 0.0001% Triton. P00811; further: nearly all actives have a fitted effect of over 20% in size
#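 AmpC (5.3 nM in the dispensed reagent) in 20 mM phosphate pH 7.0 with 0.01% (detergent screen) or 0.0001% Triton X-100 was preincubated with compounds for 15 min at room temperature. Nitrocefin was then added from an 800 uM solution, and hydrolysis was followed at 480 nm.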
# A number is an active result; i = inactive; ? = inconclusive; nt = no result given; [ ] = remark or other dose. A selection: hits, their analogues and other compounds. The true share with any hit is near 4.1%. Unless noted, the call rests on the fitted dose curve; in most records, active means well fitted curve in the direction sought with a large enough effect; inconclusive means small, poorly fitted or top-dose-only effect, or another doubt; inactive means no such curve, though single readings can be large; an effect the other way counts as inactive or inconclusive.
SMILES,AMA1 RON2 block,AmpC detergent,FMDV inh,Sm TGR block,AmpC no deterg
C/C(CC(=O)Nc1ccc(Cl)cc1Cl)=N\NC(=O)c1ccco1,i,i,i,i,7.94µM
Cc1ccc(-c2ccc(CCC(=O)O)n2NC(N)=S)cc1,i[11.6 µM],?,i,i,i
COCCN(CCOC)c1ncnc2c1c(-c1ccccc1)cn2-c1ccc(C)c(Cl)c1,nt,i,i,i,nt
Cc1ccc(CCNC(=O)c2ccc(CNS(=O)(=O)c3ccc(F)cc3)cc2)cc1,nt,i,i,i,nt
O=C(c1ccc2c(c1)N(Cc1cccc(F)c1)C(=O)c1ccccc1S2)N1CCCC1,nt,i,i,i,nt
Cc1occc1C(=O)NCCc1ccc(Cl)cc1,i,i,i,22.4µM,i
COc1cc2c(cc1OC)CN(Cc1cc(=O)oc3cc(C)c(C)cc13)CC2,i,i,i,i,i
Cc1ccc(-c2c3c(=O)n(C)c(=O)n(C)c3cn2Cc2ccccn2)cc1,i,?,i,35.5µM,i
Cc1[nH]c2ccccc2c1C1C(c2ccccc2)=NN=C(C(C)C)N1O (stereo not drawn),i,i,i,11.2µM,i
CCc1ccc(C2CC(=O)N3CN(c4ccccc4)CSC3=C2C#N)cc1 (stereo not drawn),i,?,i,35.5µM,?
COc1ccc(OC)c(NC(=O)Cc2coc3ccc(C(C)C)cc23)c1,nt,i,i,i,nt
COc1ccc(C2CC(=O)N3CN(c4ccc(C)c(Cl)c4)CSC3=C2C#N)cc1OC (stereo not drawn),i,i,i,50.1µM,i
O=C1CC(=O)CC(c2ccccc2)C1,i,i,i,i,i
CCOc1ccccc1N(C)C(=O)c1sc2nc3n(c(=O)c2c1C)CCCC3,nt,i,i,i,nt
Cc1oc2ncn(CC(C)C)c(=O)c2c1C(=O)Nc1cc(F)ccc1F,nt,i,i,i,nt
CN(C(=O)/C=C/c1ccc([N+](=O)[O-])s1)c1ccccc1,i,i,?,11µM,i
Cc1ccc(Nc2c(-c3cccnc3)nc3ccc(Cl)cn23)cc1,nt,i,?,i,nt
COc1ccc(C2CC(=O)N3CN(C4CCCCC4)CSC3=C2C#N)cc1 (stereo not drawn),nt,i,i,7.9µM,nt
FC(F)(F)c1cccc(-c2noc(CN3CCOCC3)n2)c1,i,i,i,i,i
Cc1nc2ccc(C(=O)N3CCc4c(cnc(C)c4CNC(=O)/C=C/c4cccs4)C3)cc2nc1C,nt,nt,i,nt,nt
Cc1ccc(CN2C[C@H](Sc3ccccn3)C[C@H]2C(=O)Nc2ccc3sc(C)nc3c2)cc1,nt,nt,i,nt,nt
O=C(CCl)Nc1ccc(S(=O)(=O)Nc2nccs2)cc1,i,i,i,20µM,i
O=C(CSc1nc2nc(-c3cccs3)cc(C(F)(F)F)c2c(=O)[nH]1)C(F)(F)F,i,i,i,3.5µM,i
COc1ccccc1CCNCc1cc2cccc(C)c2nc1-c1cccs1,nt,nt,i,nt,nt
O=C(O)CCc1ccc(-c2ccc(Cl)cc2)n1Cc1ccco1,i,?,nt,39.8µM,i
SMILES,AMA1 RON2 block,AmpC detergent,FMDV inh,Sm TGR block,AmpC no deterg
COc1ccc(Oc2ncc3nc(-c4cccc(C#N)c4)c(=O)n(C)c3n2)cc1,nt,nt,i,nt,nt
CC1Cc2c([nH]c3ccccc23)C2c3ccccc3CN12 (stereo not drawn),i,i,i,22.4µM,i
CCc1ccc(S(=O)(=O)Nc2ccc(O)c3ccccc23)cc1,?,i,i,10µM,i
N#CCC(=N)N1CCN(c2ccccc2Cl)CC1,i,i,i,i,0.316µM
Cc1ccc2nsnc2c1S(=O)(=O)N(Cc1ccco1)Cc1cc2cccc(C)c2[nH]c1=O,i,i,i,?,i
CC(=O)Nc1cc2c(c([N+](=O)[O-])c1C)C(C)(C)CC2(C)C,i,nt,i,nt,nt
N#CC(C#N)=Cc1ccc(O)c(O)c1,i,?,i,1.41µM,i
Cc1cccc(N2CCN(C(=O)Cn3nc(C)c4sc5ccccc5c4c3=O)CC2)c1C,nt,i,i,i,nt
COc1ccc(-c2[nH]c3ccccc3c2SCCNC(=O)c2cc(OC)c(OC)c(OC)c2)cc1,nt,i,i,i,nt
Cc1ccc2sc(-c3ccc(N)cc3)nc2c1,nt,i,?,i,nt
CC1(COc2ccc(CC3SC(=O)NC3=O)cc2)CCCCC1 (stereo not drawn),nt,nt,i[6.7 µM],nt,nt
N#C/C(=C\c1cccnc1)C(=O)Nc1cccc2ccccc12,i[11.6 µM],i,25µM,i,i
Cc1cccc(N=C2NN=C(c3ccccc3F)CS2)c1C,i,i,i,i,13µM
Cc1nn(-c2ccccc2)c(C)c1CC(=O)NCC1Cc2cc(F)cc(-c3cccnc3)c2O1 (stereo not drawn),nt,nt,i,nt,nt
Cc1ccc(-c2cc(-c3ccc4c(c3)OCO4)c(C#N)c(N)n2)o1,i,i,i,10µM,i
CCc1ccc(/C=C2\SC(=S)N(CCCC(=O)Nc3ccccn3)C2=O)cc1,i,i,20µM,i,i
Cc1ncc2c(c1CNC(=O)c1ccc3c(c1)OCO3)CCN(C(=O)c1cccc(-n3cccn3)c1)C2,nt,nt,i,nt,nt
O=C(NCCN1CCOCC1)c1cnn(-c2nccc(-c3ccccc3C(F)(F)F)n2)c1C1CC1,nt,nt,i,nt,nt
COC(=O)[C@@H]1CCCN1Cc1ccc2c(c1)CN(Cc1nccs1)CCO2,nt,nt,i,nt,nt
Cn1cnc([N+](=O)[O-])c1S(=O)(=O)Oc1ccc(Cl)cc1,i,nt,20µM,nt,nt
CN1CCCN(Cc2nc(-c3cccc(C(F)(F)F)c3)no2)CC1,i,i,i,25.1µM,i
COc1ccc(OC)c(CNC(=O)C2CCN(S(=O)(=O)N3CCCC3)CC2)c1,i,i,nt,79.4µM,i
Cc1ccc(C)c(N2CCN(C(=O)CN3C(=O)CSc4c3c(C)nn4-c3ccccc3)CC2)c1,nt,i,35µM,i,nt
COc1ccccc1C(c1c(N)n(C)c(=O)n(C)c1=O)C(C)[N+](=O)[O-] (stereo not drawn),i,i,i,i,i
O=C(O)CSc1nnc(CSc2nc3ccccc3s2)n1-c1ccccc1,i,i,i,i,i
